Compound activity as filed in PubChem BioAssay.
Hits are enriched below; roughly 27% of the tested compounds scored in any of these assays.
Cav3 T inh: inhibitors of human Cav3.2 T-type calcium channel | AID 449739 | B-score at 10 µM | Cav3.2-expressing cells, Fluo-4 calcium fluorescence FDSS; hits give low values | 4% of 100,000 active;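 active = single-dose well whose peak fluorescence ratio is a statistical outlier from its plate by either plate-standardised score or position-corrected B-score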
CYP2C19 inh: human CYP2C19 inhibition; P33261; CYP2C19 Supersomes, luciferin-H EGE luminescence, 30 min; inhibition, % at 5 µM; 21% of 96,000 active; AID 778;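 active = CYP2C19 inhibition above a set limit at 5 µM in the primary screen, cut at about 50% in these data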;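 note: plate controls were negative control wells for no effect and 2.5 mM tranylcypromine positive control for full effect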
CYP2C9 inh: human CYP2C9 inhibition. P11712. CYP2C9 Supersomes, luciferin-H conversion, luminescence. inhibition, % at 5 µM. 20% of 96,000 active;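 active = blocking of liver enzyme CYP2C9 beyond about 50% at 5 µM, limit read from the data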
CYP2C19 act: activators of human cytochrome P450 2C19. P33261. recombinant CYP2C19, luciferin-H EGE luminescence; hits give high values; 0 = fully inhibited enzyme, 1 = untreated enzyme. activation factor at 5 µM. 96,000 tested, under 10 active;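 active = activation factor of at least 2 at 5 µM in the primary screen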;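 note: 0 = wells with 2.5 mM tranylcypromine and 1 = vehicle-only wells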
CYP2C9 activ: CYP2C9 (human) activation; P11712; recombinant CYP2C9, luciferin-H conversion, luminescence; hits give high values; factor 1 = untreated enzyme, 0 = blocked; activation factor at 5 µM; 1.4% of 96,000 active; AID 1024;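 active = activation factor of 2 or more for CYP2C9 at a 5 µM dose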;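 note: 0 = sulfaphenazole-blocked wells and 1 = vehicle-only wells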
* hit, by the source's call; . = no result shown.

SMILES | Cav3 T inh | CYP2C19 inh | CYP2C9 inh | CYP2C19 act | CYP2C9 activ
Cc1nn(Cc2ccccc2Cl)c2sc(C(=O)NCc3ccc4c(c3)OCO4)cc12 | -3.5* | 92* | 99* | 0.1 | 0
Cc1ccc(-n2nnnc2-c2cnc(-c3cccnc3)nc2C(F)(F)F)cc1 | -1.4 | 48 | 60* | 0.5 | 0.4
CCc1nc(C)cn1S(=O)(=O)c1cc(Cl)c(OC)cc1Cl | -2.5 | 43 | -8 | 0.6 | 1.1
Cc1ccccc1NC(=O)c1c(-c2ccccc2)noc1C | 0.38 | 52* | -2 | 0.5 | 1
CCN1CCN(S(=O)(=O)c2ccc(OC)c(Br)c2)CC1 | -0.021 | 72* | -159 | 0.3 | 2.6*
CCCOc1ccc(C(C)(O)CN2CCOCC2)cc1 (stereo not given) | . | 54* | 44 | 0.5 | 0.6
N#CC(C(=O)NC1CC1)c1nc2ccccc2nc1N1CCN(C/C=C/c2ccccc2)CC1 (stereo not given) | -11* | 5 | 45 | 1 | 0.6
CC(C)CCN(C(=O)Nc1ccccc1)C(C)c1cccs1 (stereo not given) | -4.8* | 17 | 74* | 0.8 | 0.3
COC(=O)c1c(NC(=O)CSc2nnc(CNc3ccc(Cl)cc3)o2)sc(C)c1C | -1.1 | 13 | 46 | 0.9 | 0.5
COC(=O)c1nn(-c2c(C)n(C)n(-c3ccccc3)c2=O)cc1O | -0.15 | 2 | 12 | 1 | 0.9
CSc1nnc2c(n1)c(C)nn2-c1ccc(C)cc1 | 0.057 | . | . | . | .
N#CC(C(=O)OC1CCCCC1)c1nc2ccccc2nc1N1CCOCC1 (stereo not given) | -1.2 | 6 | 10 | 0.9 | 0.9
CCO[C@@H]1OC(C(=O)N2CCN(Cc3ccccc3)CC2)=C[C@H](c2ccccc2)[C@H]1CCCO | -0.66 | . | . | . | .
COc1ccc(OCC(=O)N(C)Cc2ccccc2)cc1 | -0.056 | 97* | 12 | 0 | 0.9
COc1cc(C2c3c(oc4ccc(C)cc4c3=O)C(=O)N2c2cc(C)ccn2)cc(OC)c1OC (stereo not given) | . | 3 | 59* | 1 | 0.4
O=C(O)c1ccc(-c2ccc(O)c(F)c2)cc1 | -0.11 | -16 | -5 | 1.2 | 1
Cc1ccccc1N/C(=C(/C(Cl)=C(Cl)Cl)[N+](=O)[O-])n1nnc2ccccc21 | 1.4 | 1 | 35 | 1 | 0.7
CC(C)(C)c1ccc(C(=O)Nc2cnccn2)cc1 | 0.13 | 12 | 24 | 0.9 | 0.8
CC1(OC(=O)CCc2ccccc2)C(=O)C=C2C=C(c3ccc(C#N)cc3)N(CCc3c[nH]c4ccccc34)C=C2C1=O (stereo not given) | 0.69 | . | . | . | .
CN1CC2CCCC3(C1)C(=O)NC1(CCCCC1)N=C23 (stereo not given) | -0.018 | 1 | -14 | 1 | 1.1
COc1ccccc1-n1c(=O)[nH]c2c(C(N)=O)nc(-c3cccnc3)nc21 | 1.5 | . | . | . | .
COc1cccc(C2=CC(c3ccc(C)cc3)n3ncnc3N2)c1 (stereo not given) | -2.9 | 7 | 28 | 0.9 | 0.7
Cc1ccc(SCC(=O)NC(C)(C)C)cc1 | 0.88 | 16 | 13 | 0.8 | 0.9
O=C(c1cc(-c2ccc3c(c2)OCO3)on1)N1CCN(c2ccc(F)cc2)CC1 | 0.42 | -3 | -3 | 1 | 1
CCOc1c(CNCCN2CCOCC2)cccc1OC | 0.29 | 21 | -7 | 0.8 | 1.1
SMILES | Cav3 T inh | CYP2C19 inh | CYP2C9 inh | CYP2C19 act | CYP2C9 activ
CC(C)OC(=O)CSc1nnc(-c2cnccn2)n1-c1ccccc1 | -2.1 | . | . | . | .
FC(F)(F)c1nnc2sc(-c3ccccn3)nn12 | 0.74 | 0 | 25 | 1 | 0.8
O=P(CCC(F)(F)F)(CCC(F)(F)F)CCC(F)(F)F | -0.042 | -9 | -10 | 1.1 | 1.1
COc1ccc(CCNC(=O)CC2Oc3ccc(Cl)cc3NC2=O)cc1OC (stereo not given) | -0.69 | 59* | -51 | 0.4 | 1.5
CCN(CC)CCN(C(=O)Cn1nnc(-c2ccc(OC)c(OC)c2)n1)C(C(=O)NC1CCCC1)c1ccc(F)cc1 (stereo not given) | -0.53 | 25 | 3 | 0.8 | 1
CCn1c(SCc2nc3ccccc3[nH]2)nnc1-c1cccs1 | -0.02 | 99* | 33 | 0 | 0.7
CCOc1cc(N2CCOCC2)c(OCC)cc1NC(=O)Cc1cccc2ccccc12 | -3.6 | 55* | 42 | 0.5 | 0.6
O=c1[nH]c(NCc2ccco2)nnc1Cc1ccccc1Cl | -0.12 | -1 | -153 | 1 | 2.5*
COC(=O)c1sc2ccc(C)cc2c1C(=O)OC | -1.2 | . | . | . | .
OCc1nn2c(c1Br)NC(c1ccccc1)CC2C(F)(F)F (stereo not given) | 0.68 | 71* | 74* | 0.3 | 0.3
CCC(C(=O)O/N=C(\N)c1cccc(C)c1)c1ccccc1 (stereo not given) | -3.3 | 12 | 23 | 0.9 | 0.8
O=C(c1ccc(S(=O)(=O)N2CCCC2)cc1)N1CCN(Cc2ccc3c(c2)OCO3)CC1 | 3.9* | 47 | 63* | 0.5 | 0.4
[O-][n+]1onc2c1CCC1N(O)C(c3ccccc3)CC21O (stereo not given) | 1.7 | 16 | 3 | 0.8 | 1
CCOc1cc(C2NC(=O)NC(C)=C2C(=O)OC(C)CC)cc(Br)c1O (stereo not given) | -0.2 | 28 | 32 | 0.7 | 0.7
CCN(CC)S(=O)(=O)c1ccc(Cl)c(C(=O)N2CCc3ccccc32)c1 | -2.4 | 24 | 12 | 0.8 | 0.9
O=C(Nc1ccc(Cl)cc1)c1ccc(-n2cncn2)c([N+](=O)[O-])c1 | 0.2 | 100* | 98* | 0 | 0
Cc1csc2nc(CCNS(=O)(=O)c3cccs3)cn12 | 0.19 | 70* | -21 | 0.3 | 1.2
CN(c1cccc(NC(=O)COc2ccccc2)c1)S(C)(=O)=O | -0.79 | 19 | 5 | 0.8 | 1
CCCC(c1nnnn1Cc1ccco1)N1CCC(C(N)=O)CC1 (stereo not given) | -0.041 | 5 | -9 | 0.9 | 1.1
Cc1cc(F)ccc1S(=O)(=O)Nc1ccccc1C(=O)Nc1ccc2[nH]c(=O)[nH]c2c1 | . | 9 | 81* | 0.9 | 0.2
CCOC(=O)c1c(NC(=O)c2nn(CC)cc2Br)sc2c1CCCCC2 | -0.46 | 44 | 82* | 0.6 | 0.2
c1ccc2c(SCc3cn4cccnc4n3)ncnc2c1 | 0.91 | 54* | 2 | 0.5 | 1
CN(C)/C=N/c1cnc(C(=O)c2ccc(Cl)cc2)n1C | 0.71 | 60* | 32 | 0.4 | 0.7
Brc1ccc(Oc2ncc(CN3CCN(c4ccccc4)CC3)s2)cc1 | -0.28 | 57* | 71* | 0.4 | 0.3
O=C1NC(c2ccccc2)=C(c2nc3ccccc3s2)C(c2ccc(O)cc2)N1 (stereo not given) | -1.7 | 1 | 39 | 1 | 0.6
CCN1CCN(CCCNC(=O)C2c3ccccc3C(=O)N(C)C2c2ccc(OC)cc2)CC1 (stereo not given) | -5.6* | -14 | -2 | 1.1 | 1
C=CCN1C(=O)CSC1=Nc1ccc(O)cc1 | 0.22 | -9 | -32 | 1.1 | 1.3
